Experimental findings from PubChem BioAssay (Tox21) are described below.

Experiment [1] can be described thus: A CellTox Green Cytotoxicity Assay to monitor cytotoxicity in HepG2 cells - 0 hour (AID 1224882). Note: nearly all actives have a fitted effect of over 35% in size. The procedure, abridged: (§1)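 Nonlytic assay: viable cells exclude the dye, so fluorescence scales with cell death. HepG2 at 600 cells/well, compounds added after 5 h, signal read across 40 h.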
Experiment [2] is described as follows: A CellTox Green Cytotoxicity Assay to monitor cytotoxicity in HepG2 cells - 32 hour (AID 1224883). Note: nearly all actives have a fitted effect of over 50% in size. Note: potency is the fitted concentration of half-maximal effect. The procedure, abridged: as §1
The nature of experiment [3]: A CellTox Green Cytotoxicity Assay to monitor cytotoxicity in HEK293 cells - 8 hour (AID 1224884). Note: nearly all actives have a fitted effect of over 35% in size. Note: potency is the fitted concentration of half-maximal effect. In short, it runs like this: (§2)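 Seeding of HEK293 cells together with cytotoxicity dye preceded a 5 h incubation at 37 C/5% CO2. Test compounds in DMSO were then added and fluorescence monitored across 40 h.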
Experiment [4] in a line: qHTS RealTime-Glo MT Cell Viability Assay in HepG2 cells - 16 hour (AID 1224885). Note: nearly all actives have a fitted effect of over 50% in size. In short, it runs like this:
(§3)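 HepG2 cells were seeded at 600 cells/well together with NanoLuc luciferase and a cell-permeant prosubstrate, preincubated 5 h at 37 C/5% CO2, then pin-dosed with compounds in DMSO. Nonlytic luminescence from viable cells was read at each time point.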
For orientation: In qHTS, concentration-response curves come from the screen itself.

Experiment [5] can be described thus: qHTS RealTime-Glo MT Cell Viability Assay in HEK293 cells - 24 hour (AID 1224886). Note: nearly all actives have a fitted effect of over 50% in size. Note: potency is the fitted concentration of half-maximal effect. The procedure, abridged:
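HEK293 cells were seeded at 600 cells/well together with NanoLuc luciferase and cell-permeant prosubstrate, preincubated 5 h at 37 C/5% CO2, then given compound in DMSO by pintool. Luminescence from viable-cell prosubstrate reduction was read repeatedly over 40 h.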

Experiment [6] can be described thus: qHTS RealTime-Glo MT Cell Viability Assay in HEK293 cells - 8 hour (AID 1224887). Note: top concentration of the series differs between compounds; nearly all actives have a fitted effect of over 50% in size. In short, it runs like this: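 Tox21 screen in HEK293 using RealTime-Glo MT chemistry, with cells and reagent co-dispensed. Luminescence proportional to viable cell number was captured at intervals during 40 h compound exposure at 37 C.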
A short description of experiment [7]: A CellTox Green Cytotoxicity Assay to monitor cytotoxicity in HEK293 cells - 16 hour (AID 1224888). Note: nearly all actives have a fitted effect of over 35% in size. In short, it runs like this: as §2
Experiment [8] is described as follows: qHTS RealTime-Glo MT Cell Viability Assay in HepG2 cells - 0 hour (AID 1224889). Note: nearly all actives have a fitted effect of over 50% in size. The procedure, abridged: as §3
A short description of experiment [9]: A CellTox Green Cytotoxicity Assay to monitor cytotoxicity in HepG2 cells - 8 hour (AID 1224890). Note: nearly all actives have a fitted effect of over 45% in size. In short, it runs like this:
as §1

“And” between values parts separate entries of the source, which are not always exact repeats. Equal values may be shown once. Results filed as inconclusive are left out. A structure can be active in one record and inactive in another. The source made the active and inactive calls. Calls come from the whole dose curve; as a rule, active = well fitted curve in the direction sought with a large enough effect in the repeat runs; inconclusive = weak or mixed curves; inactive = no such curve, though single readings can be large; an effect the other way counts as inactive or inconclusive.

As to `CCCCCC(C)=O`, the Potency result in experiment [1], in [2], in [3], in [4], in experiment [5] and in [6] was “inactive” throughout. For the same molecule, the Potency result in experiment [7], in [8] and in experiment [9] was “inactive” in each case.

`Cc1ccc(Cl)cc1`: the Potency entry in experiment [1], in experiment [2], in [3], in [5], in [6] and in [7] was “inactive” each time. Further, the Potency entry in [8] and in experiment [9] was “inactive” in each case.

On to `c1cnc2c(c1)ccc1cccnc12`, for which the Potency result in experiment [1], in experiment [3], in experiment [6], in experiment [7], in experiment [8] and in [9] was “inactive” in each case. For the same molecule, the Potency in experiment [5] is 3.5 µM (active) and 8.71 µM (active) and 9.77 µM (active).

As for `COc1ccc(N)c(OC)c1`, the Potency result in experiment [1], in experiment [2], in experiment [3], in experiment [5], in [6] and in experiment [7] was “inactive” each time. In addition, the Potency entry in experiment [8] and in experiment [9] was “inactive” in each case.

With `CC(C=O)Cc1ccc(C(C)(C)C)cc1` (stereo unspecified), the Potency result in experiment [1], in experiment [3], in experiment [4], in experiment [5], in experiment [6] and in [7] was “inactive” in each case. Moreover, the Potency result in experiment [8] and in experiment [9] was “inactive” each time.

Take `CC(=O)OCc1ccc2c(c1)OCO2`: the Potency entry in [1], in experiment [2], in experiment [3], in experiment [4], in [5] and in experiment [6] was “inactive” each time. Further, the Potency result in experiment [7], in experiment [8] and in experiment [9] was “inactive” each time.

In the case of `CC(=O)c1nccs1`, the Potency result in [1], in experiment [2], in experiment [3], in experiment [4], in experiment [5] and in experiment [6] was “inactive” throughout. Moreover, the Potency result in experiment [7], in experiment [8] and in [9] was “inactive” throughout.

Consider `COc1ccccc1[N+](=O)[O-]`, for which the Potency result in experiment [1], in experiment [2], in experiment [3], in [5], in experiment [6] and in experiment [7] was “inactive” throughout. For the same molecule, the Potency entry in experiment [8] and in experiment [9] was “inactive” throughout.

Take `O=[N+]([O-])c1cc(C(F)(F)F)ccc1Cl`: the Potency result in [1], in experiment [2], in [3], in experiment [5], in [6] and in experiment [7] was “inactive” in each case. Besides, the Potency entry in experiment [8] and in experiment [9] was “inactive” each time.

For `NCCNCCNCCN`, the Potency result in experiment [1], in experiment [2], in experiment [3], in experiment [4], in experiment [5] and in experiment [6] was “inactive” throughout. The Potency result in experiment [7], in [8] and in experiment [9] was “inactive” in each case.

For the molecule `CC(=O)CC(=O)N(C)C`, the Potency result in [1], in experiment [2], in experiment [3], in experiment [4], in experiment [5] and in [6] was “inactive” in each case. The Potency entry in experiment [7], in experiment [8] and in [9] was “inactive” in each case.

Regarding `OCCOCCOCCOCCOCCO`, the Potency entry in experiment [1], in experiment [3], in experiment [5], in experiment [6], in [7] and in [8] was “inactive” in each case. Moreover, in [9], the Potency result is “inactive”.

On to `CC(COCC(C)OC(=O)c1ccccc1)OC(=O)c1ccccc1` (stereo unspecified), for which the Potency entry in experiment [1], in experiment [2], in experiment [3], in experiment [4], in experiment [7] and in [8] was “inactive” in each case. Also, in [9], the Potency entry was “inactive”.

As for `CCOC(=O)c1ccc(O)cc1`, the Potency entry in experiment [1], in experiment [3], in experiment [4], in experiment [5], in experiment [6] and in experiment [7] was “inactive” throughout. For the same molecule, the Potency result in experiment [8] and in experiment [9] was “inactive” in each case.

Consider `O=C1CCCCCCCCCCC1`, for which the Potency result in [1], in experiment [3], in [4], in experiment [5], in experiment [6] and in experiment [7] was “inactive” each time. Further, the Potency result in experiment [8] and in experiment [9] was “inactive” throughout.

In the case of `O=C(Cl)c1ccc(C(=O)Cl)cc1`, the Potency entry in [1], in experiment [2], in experiment [3], in experiment [4], in [5] and in experiment [6] was “inactive” in each case. Further, the Potency entry in experiment [7], in experiment [8] and in experiment [9] was “inactive” each time.

`O=C(O)C1=NN(c2ccc(S(=O)(=O)O)cc2)C(=O)C1`: the Potency entry in [1], in experiment [3], in experiment [4], in experiment [5], in [6] and in [7] was “inactive” each time. For the same molecule, the Potency result in experiment [8] and in experiment [9] was “inactive” in each case.

Turning to `Nc1cccc(C(F)(F)F)c1`, the Potency entry in experiment [1], in experiment [4], in [5], in experiment [6], in experiment [7] and in [8] was “inactive” in each case. In experiment [9], the Potency entry is “inactive”. In addition, in experiment [3], the Potency is 40.1 µM (active) and inactive.

Turning to `CC1=CC(=O)CC(C)(C)C1`, the Potency result in experiment [1], in experiment [3], in experiment [4], in experiment [5], in experiment [6] and in [7] was “inactive” throughout. Further, the Potency result in [8] and in experiment [9] was “inactive” in each case. In addition, the Potency in experiment [2] was 25.3 µM (active) and inactive.

In the case of `NC1CCCCC1N` (stereo unspecified), the Potency entry in [1], in experiment [3], in [5], in [6], in experiment [7] and in experiment [8] was “inactive” each time. Also, in [9], the Potency entry was “inactive”.

As for `Cc1ccc(C)c(S(=O)(=O)O)c1`, the Potency entry in experiment [1], in experiment [2], in [3], in experiment [4], in experiment [5] and in [6] was “inactive” each time. Further, the Potency entry in [7], in [8] and in [9] was “inactive” throughout.

For the molecule `Cc1ccccc1C=O`, the Potency entry in [1], in experiment [2], in [3], in experiment [5], in [6] and in [7] was “inactive” throughout. The Potency entry in experiment [8] and in experiment [9] was “inactive” in each case.

For the molecule `CC(=O)Nc1ccc(CC(=O)O)cc1`, the Potency result in experiment [1], in experiment [2], in experiment [3], in experiment [4], in experiment [5] and in experiment [6] was “inactive” throughout. Also, the Potency entry in [7], in [8] and in [9] was “inactive” throughout.

Consider `COC(=O)/C=C\C(=O)OC`, for which the Potency result in experiment [1], in [2], in [3], in experiment [4], in experiment [5] and in experiment [6] was “inactive” in each case. Besides, the Potency entry in experiment [7], in experiment [8] and in experiment [9] was “inactive” each time.

With `Cc1cc(C)cc(O)c1`, the Potency entry in experiment [1], in experiment [2], in experiment [3], in experiment [5], in [6] and in experiment [7] was “inactive” each time. In addition, the Potency entry in experiment [8] and in experiment [9] was “inactive” each time.

As to `COc1ccc2cc3[n+](cc2c1OC)CCc1cc2c(cc1-3)OCO2`, the Potency entry in experiment [1], in experiment [3], in experiment [7], in experiment [8] and in experiment [9] was “inactive” throughout. Moreover, the Potency in experiment [5] was 4.4 µM (active) and 10.7 µM (active).

`CCCN(CCC)C(=O)SCC`: the Potency entry in experiment [1], in experiment [3], in experiment [5], in experiment [6], in [7] and in [8] was “inactive” each time. In addition, the Potency result in experiment [9] is “inactive”.

Take `Cc1cc(C)c(O)c(C)c1`: the Potency result in experiment [1], in experiment [2], in experiment [3], in [4], in experiment [5] and in experiment [6] was “inactive” throughout. For the same molecule, the Potency entry in [7], in [8] and in experiment [9] was “inactive” each time.

Take `C=C1C[C@]23C[C@@]1(O)CC[C@H]2[C@@]12C=C[C@H](O)[C@@](C)(C(=O)O1)[C@H]2[C@@H]3C(=O)O`: the Potency result in experiment [1], in experiment [2], in experiment [3], in [4], in experiment [5] and in experiment [6] was “inactive” in each case. Also, the Potency entry in experiment [7], in experiment [8] and in [9] was “inactive” throughout.

Consider `CCCCCCC(=O)O`, for which the Potency entry in experiment [1], in [2], in experiment [3], in [4], in experiment [5] and in [6] was “inactive” throughout. For the same molecule, the Potency result in experiment [7], in experiment [8] and in [9] was “inactive” throughout.
